Bioassay records deposited in PubChem by National Center for Advancing Translational Sciences (NCATS).
Shown are actives, neighbours in structure and some others; about 3.2% of the full set was active somewhere.
KDM4E inh – qHTS Assay for Inhibitors of Human Jumonji Domain Containing 2E (JMJD2E). Lysine-specific demethylase 4E (Homo sapiens), B2RXH2. JMJD2E catalytic domain, FDH-coupled NADH fluorescence (FDH is formaldehyde dehydrogenase). Potency, µM (series often up to 57.1 µM), for inactives: at the top dose activity change, negative = inhibition, hits mostly inhibitors. 230,000 tested, 1.6% active; active = well fitted inhibition curve with a large enough effect, not every such curve was filed as active; inconclusive = small, poorly fitted or top-dose-only effect, or another doubt; inactive = no such curve, though single readings can be large or run the other way;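 note: potency is the fitted concentration of half-maximal effect; 0% = wells with enzyme and -100% = buffer wells without enzyme; nearly all actives have a fitted effect of over 50% in size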
Target sequence (B2RXH2 1-337 limits assumed): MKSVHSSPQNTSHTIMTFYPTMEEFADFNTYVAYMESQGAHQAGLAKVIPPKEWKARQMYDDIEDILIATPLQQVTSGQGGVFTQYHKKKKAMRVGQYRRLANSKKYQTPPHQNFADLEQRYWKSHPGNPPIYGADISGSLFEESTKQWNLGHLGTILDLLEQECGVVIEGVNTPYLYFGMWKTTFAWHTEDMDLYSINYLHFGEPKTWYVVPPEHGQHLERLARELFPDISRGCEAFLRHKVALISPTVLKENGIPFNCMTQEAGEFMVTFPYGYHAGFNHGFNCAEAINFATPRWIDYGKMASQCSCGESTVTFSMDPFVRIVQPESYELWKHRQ
Tau ThT inhib – qHTS for Inhibitors of Tau Fibril Formation, Thioflavin T Binding. 270,000 tested, 2.1% active. Potency, µM (doses to about 57.4 µM), without a hit: at the top dose activity, negative = inhibition, hits mostly inhibitors. AID 1460, 2008. Microtubule-associated protein tau (Homo sapiens), P10636. recombinant tau K18 P301L, heparin-induced fibrillization, ThT fluorescence; note: potency is the fitted concentration of half-maximal effect; % is set by controls: 0 for no effect and ±100 for the full control effect; nearly all actives have a fitted effect of over 55% in size
Target sequence (P10636 561-689 P618L limits assumed): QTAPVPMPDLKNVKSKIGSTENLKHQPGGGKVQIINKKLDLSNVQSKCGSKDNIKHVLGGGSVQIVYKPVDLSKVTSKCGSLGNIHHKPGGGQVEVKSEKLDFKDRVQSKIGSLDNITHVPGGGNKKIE
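Tau K18 P301L fragment (15 uM unlabeled plus 0.24 uM Alexa 594-labeled) in 100 mM sodium acetate pH 7 with compound, fibrillization induced by 20 uM heparin for 6 hr at 37 C. Thioflavin T (30 uM) added, fluorescence read after 1 hr (ex 450, em 510 nm).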
Tau fluor cs – Counterscreen qHTS for Inhibitors of Tau Fibril Formation, Fluorescence Polarization. tau K18 P301L Alexa594 fluorescence, heparin fibrillization. Potency, µM (doses to about 57.7 µM), for the others: top-dose activity change, negative = decrease. 280,000 tested, 0.93% active. AID 1463, 2008; note: potency is the fitted concentration of half-maximal effect; % is set by controls: 0 for no effect and ±100 for the full control effect; nearly all actives have a fitted effect of over 55% in size
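Human tau K18 P301L (15 uM unlabeled, 0.24 uM Alexa 594-labeled) in 100 mM sodium acetate pH 7 with 20 uM heparin, 6 hr at 37 C. ThT 30 uM added, 1 hr ambient; Alexa 594 FP and total fluorescence read at 555/632 nm.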
Lamin A splicing – qHTS Assay for Modulators of Lamin A Splicing | HeLa LMNA splicing GFP/RFP minigene ratio, 48 h | Potency, µM (series often up to 46.1 µM), inactives show top-dose ratio change, negative = inhibition, usual class: inhibitors | 200,000 tested, 0.01% active; active = well fitted inhibition curve with a large enough effect in the signal ratio, with a control signal flat, not every such curve was filed as active; inconclusive = small, poorly fitted or top-dose-only effect, or effect the other way, or a change in a side signal; the % refers to the signal ratio; note: potency is the fitted concentration of half-maximal effect; % is set by controls: 0 for no effect and ±100 for the full control effect
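S3 HeLa stable clones carrying a lamin A-EGFP splicing minigene plus DsRed2 were seeded at 600 cells/well in Opti-MEM with 2% FBS, pin-dosed and incubated 48 h at 37°C. Acumen cytometry (488 nm) gave the GFP/RFP total-intensity ratio.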
Tau fibril FP – qHTS for Inhibitors of Tau Fibril Formation, Fluorescence Polarization. Microtubule-associated protein tau (Homo sapiens), P10636. K18 P301L tau heparin fibrillization, Alexa594 FP, 6 h. Potency, µM (highest dose often 57.7 µM), for the others: at the top dose activity, negative = inhibition, most hits filed as inhibitors. 280,000 tested, 0.39% active. AID 1468, 2008; note: potency is the fitted concentration of half-maximal effect; % is set by controls: 0 for no effect and ±100 for the full control effect; nearly all actives have a fitted effect of over 55% in size
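Human K18 P301L fragment (15 uM unlabeled plus 0.24 uM Alexa 594-labeled) in 100 mM sodium acetate pH 7 with compound, aggregation induced by 20 uM heparin for 6 hr at 37 C. ThT (30 uM) added for 1 hr, then Alexa 594 FP read.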
CBFb RUNX1 block – qHTS Assay for Compounds Blocking the Interaction Between CBF-beta and RUNX1 for the Treatment of Acute Myeloid Leukemia | 230,000 tested, under 10 active | AlphaScreen CBFb-His/RUNX1-biotin binding, biochemical | AID 1477, 2009 | Potency, µM (highest dose often 59.8 µM), for inactives: top-dose activity, negative = inhibition, most hits filed as inhibitors | Runt-related transcription factor 1 (Homo sapiens) + Core-binding factor subunit beta …; note: % of control where 0% means no effect
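Interaction loss through any mechanism counts as activity. Pre-formed complex of His-CBF-beta and biotin-RUNX1 (30 nM apiece) is incubated with compound 15 min, then with 50 ng nickel and 50 ng streptavidin beads for 90 min before AlphaScreen detection.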
* marks the source's active call; other numbers are inactive results; ? = inconclusive; . = no result shown; ! = not active in a repeat; [ ] = dose if it differs, or a comment. Unless noted, calls come from the whole dose curve; as a rule, active = well fitted curve in the direction sought with a large enough effect; inconclusive = small, poorly fitted or top-dose-only effect, or another doubt; inactive = no such curve, though single readings can be large; an effect the other way counts as inactive or inconclusive.

SMILES	KDM4E inh	Tau ThT inhib	Tau fluor cs	Lamin A splicing	Tau fibril FP	CBFb RUNX1 block
Oc1ccc(/C=N/NP(=S)(c2ccccc2)c2ccccc2)cc1O	?	?	14µM*[quencher]	2%	12%	-6%
CC(=O)OC1CC(OC(C)=O)[C@]2(C)C(CC(OC(C)=O)[C@]3(C)C2CC[C@@]2(C)C(c4ccoc4)C(=O)C4O[C@]432)C1(C)C (stereo not given in full)	-4%	-13%	-12%	.	3%	-4%
CCOc1ccc(N=Cc2c(O)n(-c3ccc(C)c(C)c3)c(=O)[nH]c2=O)cc1	145%	.	15%	.	-1%	6%
N#CC(C#N)=NNc1ccc(-n2ccc(C(F)(F)F)n2)cc1	5%	.	-14%	.	8%	?
c1ccc2oc(N3CCNCC3)nc2c1	3%	-9%	1%	3%	1%	10%
C[N+]12CCC(CC1)[C@@H](OC(=O)C(O)(c1ccccc1)c1ccccc1)C2	7%[25.5 µM]	.	.	?	.	8%[21.7 µM]
O=C1NC(=S)N(Cc2ccco2)C(=O)/C1=C\c1cccs1	14µM*	13µM*	?	.	?	.
CN1CCc2nc(SCc3ccccc3Br)c(C#N)cc2C1	?	?	?	-4%[46 µM]	-11%	-6%
COc1cccc(CN2C(=O)C3(SCC(=O)N3c3ccc(C)c(Cl)c3)c3ccccc32)c1 (stereo not given)	.	?	-15%	.	-11%	.
CC1=C(O)C(=O)[C@@H]2O[C@@H]2C1=O	.	16µM*	?	.	20µM*	5%
O=C(N/N=C/c1c(O)n(CCc2ccccc2)c(=O)[nH]c1=O)c1ccncc1	28µM*	?	-9%	-11%	2%	.
COc1ccccc1-c1nn2c(=O)cc(CN3CCN(C(=O)Nc4ccc(C)cc4Cl)CC3)nc2s1	.	-14%	1%	?	1%	.
COc1cccc(-n2c(/C=C/c3ccc(O)c(O)c3)nc3ccccc3c2=O)c1	32µM*	?	?	-9%[46 µM]	10%	-26%
COc1ccccc1-n1c(O)c(/C=N/NC(=S)Nc2ccccc2)c(=O)[nH]c1=S	28µM*	?	?	.	-2%	?
Cc1ccc(/C=C2/C(=O)NC(=O)N(CCc3ccc(F)cc3)C2=O)o1	-8%	?	-5%	?	-5%	-5%
CCc1ccccc1NC(=O)C(CC)Oc1ccccc1-c1nnc(-c2ccccc2)o1 (stereo not given)	.	-10%	-10%	?	3%	.
O=c1[nH]c(=S)[nH]c(O)c1N=Nc1ccc(SC(F)F)cc1	-2%	3.5µM*	-20%	.	-16%	-12%
Oc1ccccc1/C=N/NP(=S)(c1ccccc1)c1ccccc1	-6%	-2%	?	?	?	-17%
c1ccc2c(c1)c1cc[n+]2CCCCC[n+]2ccc(c3ccccc32)NCCCCCN1	.	.	.	.	.	13%
Oc1ccc(/C=N/NP(=S)(c2ccccc2)c2ccccc2)c(O)c1O	14µM*	25µM*	?	16%	?	-19%
CN(C)[C@@H]1C(=O)C(C(N)=O)=C(O)[C@@]2(O)C(=O)C3=C(O)c4c(O)cccc4[C@@](C)(O)[C@H]3[C@H](O)[C@@H]12	?	6.3µM*	?	?	11µM*	.
CC(C)C1C(=O)N2CCCC2[C@]2(O)O[C@@](NC(=O)[C@@H]3C=C4c5cccc6[nH]cc(c56)C[C@H]4N(C)C3)(C(C)C)C(=O)N12 (stereo not given in full)	?	20µM*	?	.	?	?
CCc1ccc(CNC(=O)c2ccc3c(c2)N=C(C)c2cc(C)ccc2S3)cc1	.	-15%	-27%	.	?	.
COc1cc2c(cc1OC)-c1c(O)c(OC)cc3c1[C@H](C2)N(C)CC3	?	5µM*	?	.	11µM*	4%[21.7 µM]
CCN(C(=O)CN1CC=C(c2ccccc2)CC1)c1c(N)n(Cc2ccccc2)c(=O)[nH]c1=O	-12%	-7%	4%	8%[46 µM]	1%	-2%
SMILES	KDM4E inh	Tau ThT inhib	Tau fluor cs	Lamin A splicing	Tau fibril FP	CBFb RUNX1 block
O=C(N/N=C/c1c(O)n(CCc2ccc(F)cc2)c(=O)[nH]c1=O)c1ccccc1	20µM*	.	-17%	.	-3%	7%
O=C1NC(=O)N(Cc2ccc(F)cc2)C(=O)/C1=C\c1ccc([N+](=O)[O-])s1	28µM*	.	?	.	0.35µM*	?
N#CC(Cl)Cl	.	.	.	.	.	3%[21.7 µM]
Nc1ccc2c(c1)Cc1cc([N+](=O)[O-])ccc1-2	6%	3.2µM*	?	?	7%	3%
O=C(N/N=C/c1c(O)n(-c2cccc3ccccc23)c(=O)[nH]c1=O)c1ccncc1	13µM*	-13%	-3%	.	-9%	?
CC(C)c1cccc(O)c(=O)c1	7.9µM*	?	-17%	4%[9.22 µM]	2%	-17%
CC(=O)c1ccc(NC(=O)CSc2nc(=O)cc(N)n2-c2ccccc2)cc1	3%	?	-14%	29%[46 µM]	6%	-29%
CC(=O)Nc1ccc(S(=O)(=O)N(C)CCOCc2ccccc2)cc1	0%	-1%	-21%	?	-12%	-7%
O=C(NCc1ccc2c(c1)CCN2C(=O)c1ccccc1)Nc1cccc(C(F)(F)F)c1	.	2%	?	?	?	.
CCn1c(O)c(N=Nc2cccc(S(=O)(=O)N3CCOCC3)c2)c(=O)n(CC)c1=S	4%	?	-21%	.	3%	-2%
CC(=O)NC1N=C(C)N(c2ccccc2)C1=O (stereo not given)	?	?	?	19%	?	1%
O=Cc1ccc(O)c(O)c1	4.5µM*	-15%	-9%	?	-8%	3%
O=C1NC(=O)N(c2cccc(Cl)c2)C(=O)/C1=C\c1ccc(Sc2nc3ccccc3[nH]2)o1	?	13µM*	?	-4%	?	?
CC(N)C(O)c1ccc(O)c(O)c1 (stereo not given)	16µM*	7.9µM*!	?	.	?	3%
